Bioassay records: PubChem BioAssay, National Center for Advancing Translational Sciences (NCATS)
Pf Dd2 inh – inhibitors of Plasmodium falciparum Dd2 growth | AID 1347417 | Potency, µM (top dose mostly 28.9 µM), for inactives: at the highest dose activity, negative = inhibition, hits mostly inhibitors | hit rate 4.3% among 120,000 | P. falciparum Dd2 growth, SYBR Green, 72 h; active means well fitted inhibition curve with a large enough effect;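 further: plate controls were DMSO vehicle for no effect and reference drug for full effect; nearly all actives have a fitted effect of over 65% in size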
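Readout: SYBR Green fluorescence, 485 nm excitation, 535 nm emission, after ~16 h lysis at 37C. Before that, Dd2-infected red cells (2.5% hematocrit) grew 72 h with compound, 29 uM top final concentration.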
* hit, by the source's call; i = inactive; [ ] = remark or other dose. The full list was thinned out, with hits kept by preference. Potency means the concentration at half of the fitted maximal effect.

SMILES	Pf Dd2 inh
Cc1ccc(C(=O)Nc2nc3n(n2)C(c2ccccc2)C=C(c2ccccc2)N3)cc1 (centres undefined)	11µM*
CCNC(=O)N(C1CC1)C1CCOC2(CCN(C(=O)c3n[nH]c4ccccc34)CC2)C1 (centres undefined)	i
COCCC1(NC(=O)CCc2ccc(OC)cc2)CCN(C2CCOCC2)CC1	i
Cc1ccccc1C(=O)N1CCCC(c2nn(-c3ccc(F)cc3)c(=O)[nH]2)C1 (centres undefined)	i
COc1ccccc1-c1ccc2ncc(Nc3ccc(CCO)cc3)n2n1	i
OCc1cccc(-c2ccc3ncc(Nc4ccccc4Cl)n3n2)c1	4µM*
CCOc1ccc(C(=O)NCc2nc3cccnc3n2Cc2ccc(F)cc2)cc1OCC	i
Cc1ccc(-c2c(C)n3c4c(=O)n(C)c(=O)n(C)c4nc3n2-c2cccc(O)c2)cc1	10µM*
O=C(C1CC1)N1CCC(O)(c2csc(CN3CCc4ccccc4C3)n2)CC1	-27%[44.1 µM]
CC(C)c1cccc(NC(=O)c2ccc3c(c2)N(C)C2CCCCN2C3=O)c1 (centres undefined)	-9%
CN(C)c1ccc(CN2CCCC3(CC(c4ccccn4)=NO3)C2)cc1 (centres undefined)	-1%
COc1cccc(C(=O)N2CCN(C(C(=O)O)c3cc(C)cc(C)c3)CC2)c1 (centres undefined)	-10%
CCS(=O)(=O)N1CC[C@H]2C(=O)NCCCCCCN(Cc3ccncc3)[C@@H]2C1	16%
COc1ccc(C2C(C(=O)Nc3cccnc3)=C(C)Nc3nc(-c4ccccc4)nn32)cc1OC (centres undefined)	-15%
COc1ccc(CNCCC(c2ccc(C)cc2)c2ccco2)cc1 (centres undefined)	13µM*
CC1=C[C@@H](CN2CCC(C(N)=O)CC2)[C@H](C(C)C)C[C@H]1Cc1nnc(-c2cccnc2)o1	i
Cc1ccccc1-c1cc(C(=O)NCC[S+](C)(=O)[O-])c2c(c1)N(C)CCO2	i
Cc1cccc(-c2cc(C(=O)O)c3c(-c4ccc(F)cc4)[nH]nc3n2)c1	7.9µM*
Cc1cc(NC(=O)CN2C(=O)c3cccnc3Sc3ccccc32)ccc1Br	11µM*
COCCC(=O)N1CCC2(CC1)C(=O)N(C)c1ccccc12	50%
OCC#Cc1ccc(CN2CCC3(CCNCC3)C2)cc1	2%
CN1c2cccnc2CN(Cc2ccco2)CC[C@H]1CO	-15%[44.1 µM]
CCCC1CCN(C(=O)c2coc(COc3ccc4ccc(OC)cc4c3)n2)C1 (centres undefined)	-21%
COc1ccc(C2c3c(oc4ccc(C)cc4c3=O)C(=O)N2CCCN2CCOCC2)cc1OC (centres undefined)	-7%
CCn1nc(C)cc1C(=O)N1CCOC[C@H](Oc2ccc(OC)cc2)C1	i
SMILES	Pf Dd2 inh
COc1cccc(Nc2ncc(-c3cccc(N(C)C)c3)c3c2OCC3)c1	-8%[44.1 µM]
COc1ccc(-c2noc(-c3cccn3CC(=O)N3CCOc4ccc(C)cc43)n2)cc1F	4µM*
O=C(c1ccccc1)N1CCC(c2nn(-c3ccccc3)c(=O)[nH]2)CC1	23%
CCC1c2nccn2CCCN1C(=O)CCc1c(C)noc1C (centres undefined)	-23%
CCOc1ccccc1CN1CCN(Cc2nccn2CC)CC1CCO (centres undefined)	i
COc1cc(C)c2c(c1C)C[C@H](C(C)C(=O)NCc1cccs1)CC2 (some centres undefined)	11µM*
CCOC(=O)c1c(C)[nH]c(C)c1S(=O)(=O)N1CCCC(C(=O)N2CCN(c3cccc(C)c3C)CC2)C1 (centres undefined)	0.56µM*
O=C(NC1CCCCCCC1)C1CCN(C(=O)c2ncn3c2COC(c2ccc(Cl)cc2)C3)CC1 (centres undefined)	-18%
O=C(NC1CC(c2nnc(CO)n2C2CC2)C1)c1cccn2cnnc12 (centres undefined)	-24%
Cc1noc(-c2cccc(OC3CN(C(=O)Nc4cccc(F)c4)C3)c2)n1	-25%[5.79 µM]
c1csc(-c2nc3nccc(-c4ccncc4)n3n2)c1	-13%
O=C(NCc1ccc(-c2ccccc2)cc1)[C@H]1CCC[C@H](O)C1	-3%
CCc1nn(-c2ccc(F)cc2)c(Oc2ccccc2)c1CCC(=O)N(C)C(C)C	-6%
CN(CC1CCOC1)C(=O)C1CCCC1 (centres undefined)	23%[5.79 µM]
CCCCc1nn(CC(=O)N2CCN(c3ccccn3)CC2)c(=O)n1CC	-13%
CCn1cc(C(=O)N[C@@H]2CN(S(C)(=O)=O)C[C@H]2CN(C)C)cn1	5%
CC(=O)Nc1ccc(NC(=O)c2ccc3c(c2)N(Cc2cccc(Cl)c2)C(=O)c2ccccc2S3(=O)=O)cc1	-25%
CCN1CCN(c2cc(C)c3cc(NC(=O)/C=C/c4ccc(OCCC(C)C)cc4)ccc3n2)CC1	1.1µM*
COc1cc2nc(Cl)nc(N3CC4CCC(C3)N4CC(F)(F)F)c2cc1OC	5µM*
COc1cccc(-c2cc(C3CCN(S(=O)(=O)c4ccc(F)cc4F)CC3)[nH]n2)c1	7.1µM*
Cc1noc(-c2nc(Cc3ccc(F)cc3)no2)n1	-20%
O=C(NCc1cccc(Cl)c1)c1noc(-c2ccc(F)cc2)n1	-12%
COc1cccc(CNCCSc2nnnn2C)c1OCc1ccc(F)cc1	-7%
CCOC(=O)CSc1ccc2nnc(CCNS(=O)(=O)c3ccccc3)n2n1	-10%
Cc1ccc(-c2nc3c(cnn3-c3ccccc3)c(=O)n2-c2cccc(Cl)c2)cc1	-7%
SMILES	Pf Dd2 inh
CCOC(=O)N1CCc2c(sc3c2c(=O)n(-c2ccc(Cl)cc2)c(=O)n3CC(=O)Nc2ccccc2)C1	8.9µM*
O=C1NCCCCCCN(Cc2ccncc2)[C@@H]2CN(C(=O)c3ccsc3)CC[C@@H]12	-15%
CCOc1ccc2c(c1)c(=O)c(C(=O)c1ccc3c(c1)OCO3)cn2Cc1ccc(F)cc1	-26%
O=C(O)C1Cn2cccc2C(=O)N1Cc1cccnc1 (centres undefined)	23%
Cc1ccc(NC(=O)CN(C)S(=O)(=O)c2cccc3cccnc23)cc1F	i
CN1CC(=O)N(c2ccccc2F)Cc2c(NC3CCCC3)ncnc21	28%[44.1 µM]
CC(C)c1ccc(NC(=O)Cn2c(=O)n(CCc3ccccc3)c(=O)c3ccccc32)cc1	14%
COc1ccc2c(CNCc3cccs3)c(C(=O)O)n(Cc3ccccc3)c2c1	-18%
Cc1cnc(C(=O)NC2C[C@H]3CC[C@@H](C2)N3C(=O)CC(C)C)cn1 (some centres undefined)	5%
CCN1C(=O)C2(CCN(C(=O)N(C)C)CC2)c2ccccc21	42%
CCn1ncc(N2CCC(NC(=O)CC3CCCC3)CC2)cc1=O	3%
O=C(Nc1ccc2nnc(-c3ccc(C(=O)N4CCSCC4)cc3)n2c1)C1CCC1	2.2µM*
Cc1cccc(C(=O)N2CCC(Cc3n[nH]c(C)n3)CC2)c1	-16%
Cn1cccc1CN1CCCN(S(=O)(=O)c2ccccc2)CCC(=O)NCC1	-28%
CC(C)NC(=O)C[C@@H]1CCNC[C@@H]1Cc1cc(-c2ccc(C(C)(C)C)cc2)on1	7.1µM*
